# According to PubChem BioAssay:
# “And” between values parts separate entries of the source, which are not always exact repeats. Equal values may be shown once. Inconclusive results are not listed. Some structures have more than one record in an assay (separate samples or runs), and their calls can disagree. The source made the active and inactive calls. Unless noted, the rule behind the calls is not given here.
# Tests used:
# [1] = liver-stage malaria parasite growth inhibition, primary screen, cell-based, HepG2, luciferase luminescence, HepG2 viability (AID 624349; in the data active = parasite load remaining mostly below about 12%, no sharp cut-off; inactive = mostly above about 10%;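 note: 100% = mean of DMSO negative control wells on the same plate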); details: P. berghei liver stage in HepG2, luciferase luminescence, concentration not given here; parasite load remaining: stronger effect = lower value; viability: measured here: HepG2 viability without parasites
# [2] = kinase inhibitors against Plasmodium liver-stage infection, cell-based, known kinase inhibitor set, luminescence, hepatoma host viability (AID 624392); details: Plasmodium liver stage in hepatoma cells, luciferase luminescence, concentration not given here; liver cell % of control: measured here: host liver cell viability; parasite % of control: stronger effect = lower value;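 note: infected cells incubated roughly two days before readout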
# [3] = modulators of glucocorticoid suppression of NF-kB, cell-based, luciferase, IL-1B stimulus, dexamethasone (AID 624486); details: NF-kB luciferase reporter, IL-1B + dexamethasone, luminescence; percent of negative control (+Dex): actives lie on both sides, concentration not given here; z-score: measured here: IL-1B alone, no Dex;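 for percent of negative control (+Dex): 100% = mean signal of vehicle control wells on the plate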
# [4] = kinase inhibitors altering Pseudomonas killing of worms, whole organism (AID 651566);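 note: tested at 14 µM; sign flipped so higher z means a lower ratio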; details: C. elegans killed by P. aeruginosa, survival ratio
# [5] = activators of macrophage pro-inflammatory response, cell-based, murine, luminescence (AID 652131); details: murine macrophage pro-inflammatory reporter, stronger effect = higher value
# [6] = molecular target: Cellular tumor antigen p53 (Homo sapiens) (UniProt P04637); experiment: kinase inhibitors altering GFP-p53 stability in HPV16-positive cells, imaging, known kinase inhibitor set, EGFP/DsRed ratio (AID 1053116); details: stronger effect = higher value; EGFP object count: measured here: GFP-p53 positive objects count;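 note: cells exposed to compounds for 24 h at 37 °C before reading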
# [7] = IRF3 reporter activation in THP-1 macrophages, cell-based, PMA-stimulated THP-1, luminescence (AID 1053176); details: PMA-differentiated THP-1, IRF3 reporter luminescence; stronger effect = higher value
# [8] = survival rescue of mitochondrial mutant cells in low glucose, primary screen, MELAS cybrids, Rieske KO mouse fibroblasts, CellTiter-Glo (AID 1508586;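 active = mean z-score across replicates of 1.96 or higher in either the MELAS or the Rieske mutant cell line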;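 note: z relative to plate mean and SD of compound and empty wells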)
# [9] = viability rescue of complex I mutant cybrids, primary screen, cell-based, galactose medium, ATP luminescence (AID 1645843;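 active = z-score of at least 1.8 in each of two replicates, scored against plate mean and spread of sample wells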;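 note: positive z means more ATP and so rescue of galactose-driven cybrid death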); details: complex I mutant cybrid cells, 72 h, stronger effect = higher value
# [10] = growth inhibition of DIPG glioma cells, dose response, cell-based, JHH-DIPG-1, MIPE4.0, CellTiter-Glo, qHTS (AID 1347062; cut-off not given, nearly all actives have AC50 up to about 27 µM;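 note: cells exposed to compound for two days before readout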); details: JHH-DIPG-1 viability, CellTiter-Glo ATP luminescence
# [11] = growth inhibition of DIPG glioma cells, dose response, cell-based, SU-DIPG-IV, MIPE4.0, CellTiter-Glo, qHTS (AID 1347063; cut-off not given, nearly all actives have AC50 up to about 30 µM;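 note: compound exposure lasted 48 hours before the viability readout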); details: SU-DIPG-IV viability, CellTiter-Glo ATP luminescence
# [12] = viability loss in pontine glioma line – cell-based, SU-DIPG-XXV, MIPE5.0, CellTiter-Glo, qHTS, dose response (AID 1347065; cut-off not given, nearly all actives have AC50 up to about 26 µM;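 note: cells exposed to compound for 48 hours before ATP readout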); details: CellTiter-Glo ATP luminescence
# [13] = SU-DIPG-VI glioma cell viability, MIPE4.0 library, CellTiter-Glo luminescence, qHTS (AID 1347066; cut-off not given, nearly all actives have AC50 up to about 30 µM;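 note: cells exposed to compound for 48 hours before readout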); details: CellTiter-Glo ATP luminescence
# [14] = JHH-DIPG-1 glioma cell viability, MIPE5.0 library, CellTiter-Glo luminescence, qHTS (AID 1347067; cut-off not given, nearly all actives have AC50 up to about 26 µM;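 note: cells exposed to compound for 48 hours before readout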); details: JHH-DIPG-1 glioma viability, CellTiter-Glo ATP luminescence
# [15] = SU-DIPG-XXV glioma cell viability, MIPE5.0 library, qHTS (AID 1347068; cut-off not given, nearly all actives have IC50 up to about 30 µM)
# [16] = MELAS cybrid survival, CellTiter-Glo 48 h, stronger effect = higher value
# [17] = Rieske KO mouse fibroblast survival, CellTiter-Glo 72 h
# Cellular tumor antigen p53 (Homo sapiens), sequence (P04637 whole entry, looked up): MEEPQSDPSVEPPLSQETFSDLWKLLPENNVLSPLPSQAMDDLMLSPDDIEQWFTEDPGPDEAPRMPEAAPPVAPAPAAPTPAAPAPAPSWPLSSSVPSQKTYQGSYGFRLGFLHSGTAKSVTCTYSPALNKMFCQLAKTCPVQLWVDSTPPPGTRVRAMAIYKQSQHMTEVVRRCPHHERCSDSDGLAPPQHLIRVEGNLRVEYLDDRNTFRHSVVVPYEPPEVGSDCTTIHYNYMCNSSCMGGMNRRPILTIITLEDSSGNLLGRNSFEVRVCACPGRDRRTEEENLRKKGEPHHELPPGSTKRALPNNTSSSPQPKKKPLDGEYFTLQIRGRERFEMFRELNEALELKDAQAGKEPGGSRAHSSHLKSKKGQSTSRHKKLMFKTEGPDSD
Structure (SMILES),parasite load remaining [1],viability [1] [%],liver cell % of control [2],parasite % of control [2],percent of negative control (+Dex) [3],z-score [3],z-score [4],z-score [5],EGFP object count [6],EGFP/DsRed ratio [6],fraction signal [7],"z-score [8, 16]","z-score [8, 17]",z-score [9],AC50 [10],AC50 [11],outcome [12],AC50 [13],outcome [14],outcome [15]
Nc1nccc(-c2c(-c3ccc(F)cc3)ncn2C2CCNCC2)n1,50.2% (inactive),61.1,79.4% and 93.7%,77.2% (inactive) and 61.2% (inactive),136% (inactive) and 118% (inactive),1.59 and 1.56,-0.995 (inactive) and 0.19 (inactive),15.2 (active) and 4.36 (inactive),12.5 and 3,0.0782 (inactive) and 0.0295 (inactive),0.0105 (inactive) and -0.008 (inactive),-0.885 (inactive) and -0.815 (inactive),0.00861 and -0.488,–,–,–,–,–,–,–
Cn1cc(C2=C(c3cn(CCCSC(=N)N)c4ccccc34)C(=O)NC2=O)c2ccccc21,30.4% (inactive),73.7,100%,330% (inactive),98% (inactive),0.705,–,–,1,0.00598 (inactive),-0.0115 (inactive),3.84 (active),-1.11,-0.7 (inactive),–,–,–,–,–,–
CN(C)C(=O)O[C@H]1CN[C@H](C#Cc2cc3ncnc(Nc4ccc(OCc5cccc(F)c5)c(Cl)c4)c3s2)C1,–,–,97.6%,127% (inactive),92% (inactive),-0.215,0.225 (inactive),-0.738 (inactive),2,0.131 (inactive),0.001 (inactive),-0.153 (inactive),-0.193,–,–,–,–,–,–,–
Cn1cc(C2=C(c3c4n(c5ccccc35)CCC(CN)C4)C(=O)NC2=O)c2ccccc21 (centres undefined),–,–,84.3%,50.7% (inactive),89.5% (inactive),-0.37,–,–,2,0.0193 (inactive),-0.001 (inactive),–,–,–,13.2 µM (active),18.7 µM (active),inactive,23.5 µM (active),inactive,inactive
CCNC(=O)O[C@H]1CN[C@H](C#Cc2cc3ncnc(Nc4ccc(OCc5cccc(F)c5)c(Cl)c4)c3s2)C1,–,–,105%,113% (inactive),82.5% (inactive),-0.355,1.02 (inactive),-0.875 (inactive),5.5,0.233 (inactive),-0.003 (inactive),0.000408 (inactive),-0.264,–,–,–,–,–,–,–
O=C(O[C@H]1CN[C@H](C#Cc2cc3ncnc(Nc4ccc(OCc5cccc(F)c5)c(Cl)c4)c3s2)C1)N1CCOCC1,–,–,89.4%,117% (inactive),74.5% (inactive),-1.65,0.44 (inactive),-0.505 (inactive),4.5,0.0369 (inactive),-0.0095 (inactive),-0.421 (inactive),-0.498,–,–,–,–,–,–,–
FC(F)(F)CNc1nccc(-c2cnn3ncccc23)n1,–,–,95.3%,264% (inactive),33.5% (active),-6.74,-1.18 (inactive),-1.22 (inactive),2,0.0558 (inactive),-0.0105 (inactive),0.365 (inactive),-0.533,–,–,–,–,–,–,–
COC(=O)Nc1nc2ccc(S(=O)(=O)c3ccc(NC(=O)Nc4cc(C(F)(F)F)ccc4F)cc3)cc2[nH]1,–,–,80%,100% (inactive),86.5% (inactive),0.105,-0.105 (inactive),2.68 (inactive),1.5,0.00404 (inactive),0 (inactive),0.00101 (inactive),-0.437,–,–,–,–,–,–,–
COc1ccc(Nc2ncc(-c3ccccc3)o2)cc1OC,–,–,152%,101% (inactive),154% (inactive),4.41,-0.885 (inactive),4.21 (inactive),3,0.0153 (inactive),-0.0085 (inactive),1.52 (inactive),0.00272,–,–,–,–,–,–,–
COC(=O)c1sc(-n2cnc3cc(OC)c(OC)cc32)cc1OCc1ccccc1C(F)(F)F,–,–,103%,126% (inactive),86% (inactive),0.12,0.885 (inactive),0.445 (inactive),4.5,0.108 (inactive),-0.003 (inactive),-0.644 (inactive),0.293,–,–,–,–,–,–,–
CC(C)c1ccc2c(N=Nc3ccc(S(N)(=O)=O)cc3)c(O)[nH]c2c1,–,–,93.4%,160% (inactive),94% (inactive),0.03,0.635 (inactive),-0.919 (inactive),4,0.177 (inactive),-0.0065 (inactive),-0.58 (inactive),-0.254,–,–,–,–,–,–,–
COc1ccc(-c2nn3ncccc3c2-c2ccnc(Nc3ccc4c(c3)OCCO4)n2)cc1,–,–,172%,12.5% (active),79% (inactive),-1.21,1.58 (inactive),-0.248 (inactive),1.5,0.0413 (inactive),0.0025 (inactive),0.896 (inactive),0.839,–,–,–,–,–,–,–
Cc1ccc(NC(=O)c2ccoc2)cc1-c1ccc(C(=O)NCC2CC2)cc1,–,–,104%,120% (inactive),99.5% (inactive),0.73,0.02 (inactive),-0.057 (inactive),2,0.0344 (inactive),-0.016 (inactive),-1.06 (inactive),-0.276,–,–,–,–,–,–,–
N#Cc1ccc(Oc2nccc(-c3c(-c4ccc(F)cc4)ncn3C3CCNCC3)n2)cc1,–,–,76.8%,142% (inactive),90.5% (inactive),0.29,0.255 (inactive),-0.275 (inactive),1,0.00276 (inactive),-0.0025 (inactive),-0.193 (inactive),-0.456,–,–,–,–,–,–,–
